# Source: PubChem BioAssay AID651818 (Broad Institute, 2012)
# Results with a measured potency or affinity are listed apart. Results filed as inconclusive are left out. Activity calls are given as the source filed them. Cut-off read from the data, not from the text of the source: inconclusive = activity change below about -55%; inactive = above that.
# Assay: intracellular Trypanosoma cruzi inhibitors in host cells – cell-based, plate reader, cherry-pick samples, set 3, dose response (AID 651818)
# Details: series mostly up to 10 µM; activity change, negative = inhibition: at the top concentration
row,Structure (SMILES),"activity change, negative = inhibition"
1,CNC[C@H]1Oc2c(NS(=O)(=O)c3cccs3)cccc2C(=O)N([C@@H](C)CO)C[C@@H]1C,-3.22% (inactive)
2,C[C@@H]1CN([C@H](C)CO)C(=O)c2cccc(NS(=O)(=O)c3cn(C)cn3)c2O[C@@H]1CN(C)Cc1ccncc1,14.4% (inactive)
3,C[C@@H]1CCCCO[C@@H](CN(C)Cc2ccc(C(F)(F)F)cc2)[C@@H](C)CN([C@H](C)CO)C(=O)c2cc(NC(=O)Nc3ccc4c(c3)OCO4)ccc2O1,-99.8% (inactive)
4,Cc1noc(C)c1NC(=O)N(C)C[C@@H]1Oc2c(NC(=O)NC3CCCCC3)cccc2C(=O)N([C@@H](C)CO)C[C@@H]1C,-23.9% (inactive)
5,C[C@H](CO)N1C[C@H](C)[C@@H](CN(C)S(=O)(=O)c2ccc(F)cc2)Oc2c(NC(=O)C3CCOCC3)cccc2C1=O,13.3% (inactive)
6,C[C@H](CO)N1C[C@H](C)[C@H](CN(C)S(C)(=O)=O)Oc2c(NS(=O)(=O)c3ccc(F)cc3)cccc2C1=O,25.3% (inactive)
7,Cc1noc(C)c1NC(=O)Nc1cccc2c1O[C@@H](CN(C)C(=O)NC1CCCCC1)[C@@H](C)CN([C@@H](C)CO)C2=O,-25.2% (inactive)
8,Cc1ccc(S(=O)(=O)Nc2cccc3c2O[C@H](CN(C)CC2CCCCC2)[C@@H](C)CN([C@H](C)CO)C3=O)cc1,30.9% (inactive)
9,C[C@H](CO)N1C[C@H](C)[C@@H](CN(C)C(=O)Nc2ccc3c(c2)OCO3)Oc2c(NC(=O)C3CCOCC3)cccc2C1=O,-14.1% (inactive)
10,C[C@@H]1CN([C@@H](C)CO)C(=O)c2cccc(NC(=O)c3ccncc3)c2O[C@@H]1CN(C)C,-5.04% (inactive)
11,C[C@@H]1CN([C@@H](C)CO)C(=O)c2cccc(NS(C)(=O)=O)c2O[C@H]1CN(C)C(=O)NC1CCCCC1,-0.449% (inactive)
12,Cc1noc(C)c1S(=O)(=O)N(C)C[C@@H]1Oc2c(NS(=O)(=O)c3cn(C)cn3)cccc2C(=O)N([C@H](C)CO)C[C@@H]1C,-2.56% (inactive)
13,C[C@H]1CN([C@@H](C)CO)C(=O)c2cccc(NS(=O)(=O)c3cccs3)c2O[C@@H]1CN(C)C(=O)NC1CCCCC1,29.2% (inactive)
14,C[C@@H]1CN([C@H](C)CO)C(=O)c2cccc(NS(=O)(=O)c3cn(C)cn3)c2O[C@@H]1CN(C)CC1CCCCC1,-17% (inactive)
15,C[C@H](CO)N1C[C@H](C)[C@H](CN(C)C(=O)NC2CCCCC2)Oc2c(NS(=O)(=O)c3ccc(F)cc3)cccc2C1=O,-54.3% (inactive)
16,C[C@H](CO)N1C[C@H](C)[C@@H](CN(C)S(=O)(=O)c2ccc(F)cc2)Oc2c(NC(=O)c3cnccn3)cccc2C1=O,-3.76% (inactive)
17,COc1ccc(NC(=O)N(C)C[C@H]2Oc3c(NC(=O)C4CCCCC4)cccc3C(=O)N([C@H](C)CO)C[C@@H]2C)cc1,31.2% (inactive)
18,C[C@@H]1CN([C@@H](C)CO)C(=O)c2cccc(NC(=O)Nc3ccccc3)c2O[C@@H]1CN(C)S(=O)(=O)c1cn(C)cn1,-19.1% (inactive)
19,Cc1ccc(S(=O)(=O)Nc2cccc3c2O[C@H](CN(C)C(=O)NC(C)C)[C@@H](C)CN([C@H](C)CO)C3=O)cc1,11.7% (inactive)
20,C[C@H](CO)N1C[C@H](C)[C@H](CN(C)Cc2ccc3c(c2)OCO3)Oc2c(NC(=O)Nc3ccc(F)cc3)cccc2C1=O,-43.3% (inactive)
21,C[C@@H]1CN([C@@H](C)CO)C(=O)c2cccc(NS(=O)(=O)c3ccccc3)c2O[C@@H]1CN(C)CC1CC1,-7.83% (inactive)
22,C[C@H](CO)N1C[C@H](C)[C@@H](CN(C)S(=O)(=O)c2ccc(Cl)cc2)Oc2c(NC(=O)c3cnccn3)cccc2C1=O,-16.5% (inactive)
